Neddylation inh – inhibitors of cullin neddylation, primary screen, biochemical, TR-FRET, uHTS, NAE and Ubc12 | NEDD8-conjugating enzyme Ubc12 (Homo sapiens) + NEDD8-activating enzyme E1 regulatory … | calls only at 25 µM | 360,000 compounds, 0.58% hits | AID 651699, 2012; in the data active means inhibition above about 36%
Target sequence (P61081 whole entry, looked up): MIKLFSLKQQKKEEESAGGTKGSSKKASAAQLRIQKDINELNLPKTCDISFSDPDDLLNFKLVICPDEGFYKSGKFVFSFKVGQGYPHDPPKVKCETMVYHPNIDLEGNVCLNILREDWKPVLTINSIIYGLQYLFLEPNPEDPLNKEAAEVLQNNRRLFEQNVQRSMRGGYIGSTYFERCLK
Target sequence (Q13564 whole entry, looked up): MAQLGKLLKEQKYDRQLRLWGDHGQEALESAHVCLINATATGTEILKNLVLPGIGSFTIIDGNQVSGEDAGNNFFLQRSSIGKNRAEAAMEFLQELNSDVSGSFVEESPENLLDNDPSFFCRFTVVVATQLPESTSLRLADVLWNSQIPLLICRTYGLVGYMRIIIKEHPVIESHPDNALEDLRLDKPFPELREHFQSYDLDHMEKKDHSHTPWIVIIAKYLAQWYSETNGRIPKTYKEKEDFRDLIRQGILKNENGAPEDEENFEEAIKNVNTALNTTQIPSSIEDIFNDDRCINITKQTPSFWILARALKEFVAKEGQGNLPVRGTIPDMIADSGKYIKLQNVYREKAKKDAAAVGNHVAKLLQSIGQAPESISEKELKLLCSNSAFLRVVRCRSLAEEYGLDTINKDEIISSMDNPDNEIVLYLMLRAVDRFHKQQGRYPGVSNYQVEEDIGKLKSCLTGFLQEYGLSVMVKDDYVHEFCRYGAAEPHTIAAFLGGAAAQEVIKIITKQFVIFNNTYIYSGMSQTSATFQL
PKA-R1A act – activators of PKA-R1A holoenzyme, primary screen, biochemical, fluorescence polarization, Cy5-IP20, bovine R1A, mouse PKAc; cAMP-dependent protein kinase type I-alpha regulatory subunit (Bos taurus) + …; PKA-R1A dissociation; scaled: DMSO 0%, 113 µM cGMP 100%; activation, % at 11.4 µM; 340,000 compounds, 0.083% hits; AID 504707, 2011;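 active means percent activation above the mean of all tested compounds plus 3 SD, cut at about 19% in these data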;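 further: higher means more PKAc released from R1A so a rise in polarization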
PolyA inhibitor – polyadenylation inhibitors in yeast reporter cells, primary screen, luminescence, S. cerevisiae | S. cerevisiae SKY197-pL101 polyadenylation reporter, beta-gal luminescence; efflux-impaired pdr1/pdr3 knockout yeast; score 100 = 6 SD above DMSO | activity score, % at 12 µM | 300,000 compounds, 0.02% hits | AID 1875, 2009;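 active means lowest replicate activity score at least 50, where 100 means six control SD above control mean; inconclusive means lowest score under 50 but half or more replicates reach 50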;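 further: yeast exposed to compound for 9 h at 30 °C; higher score means more reporter readthrough which indicates perturbed polyadenylation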
PKA-R2B activ – activators of PKA-R2B holoenzyme, primary screen, biochemical, fluorescence polarization, Cy5-IP20, human; PKA-R2B holoenzyme dissociation; R2B truncated from residue 108, S112A mutant; 0% DMSO only, 100% 113 µM cGMP; activation, % at 11.4 µM; 340,000 compounds, 0.079% hits;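 active means activation above a cutoff set at the mean over all compounds plus 3 SD, cut at about 18% in these data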;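 further: higher means more holoenzyme dissociation and a rise in polarization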
Neddyl conf – blockade of NEDD8 conjugation to cullin – biochemical, TR-FRET, single concentration, confirmation; shares compounds with Neddylation inh; TR-FRET cullin neddylation biochemical assay; calls only at 25 µM; 1,800 compounds, 13% hits; AID 652217, 2013; in the data active means inhibition above about 40%;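 further: neddylation substrate is the cullin 1 ring ligase complex with SKP2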
* = called active by the depositor; i = inactive; ? = inconclusive; . = not tested or not shown; + = active, no number. Rows were chosen to be rich in hits. Some 0.72% of all compounds tested hit in one or more screens of this group.

SMILES | Neddylation inh | PKA-R1A act | PolyA inhibitor | PKA-R2B activ | others
Cc1ccc([C@H]2C[C@@H](O)[C@H](n3cc(-c4ccc(F)cc4)nn3)CN2Cc2cccs2)cc1 | i | 1.4 | . | 3.4
N=c1c(C(=O)NCCN2CCOCC2)cc2c(=O)n3ccccc3nc2n1Cc1ccc(F)cc1 | + | -0.1 | 22.0 | 2.1
CN(C)c1nnnn1-c1ccc(OC(F)(F)F)cc1 | i | 5.3 | 5.7 | 2.5
Cc1ccc(NC(=O)c2ccc(F)cc2F)cc1NS(C)(=O)=O | i | . | 10.6 | .
CCOc1ccccc1N(C(=O)c1snc(C(N)=O)c1N)C(C(=O)NCCC(C)C)c1ccco1 (stereo not given) | + | 0.7 | 12.6 | -12.1 | Neddyl conf=i
Cc1cc(=O)n2c(nc3ccccc32)[nH]1 | . | -11.4 | 2.3 | -7.6
Cc1csc2ncc(C(=O)NCCC(c3ccccc3)c3ccccc3)c(=O)n12 | i | -11.3 | -1.8 | -6.8
NNC(=O)c1oc2nc(-c3ccco3)cc(-c3ccco3)c2c1N | i | . | -9.5 | .
Cc1nn(-c2ccccc2)c2c1P(=O)(O)/C(=C1\N(C)c3ccccc3C1(C)C)C=N2 | + | -11.5 | 12.2 | -4.1 | Neddyl conf=i
Cn1cncc1C#Cc1ccc2cc(CCO)oc(=O)c2c1 | + | 0.7 | . | 9.1 | Neddyl conf=i
O=C(CN1c2cccc3cccc(c23)S1(=O)=O)N1CCCCC1 | + | -3.4 | . | -3.7 | Neddyl conf=+
c1cnc2cc(-c3ccsc3)ncc2c1 | + | -9.8 | . | -10.2 | Neddyl conf=+
COc1cccc(/C=C/C(=O)OCC(=O)Nc2ccccc2Sc2ccccc2)c1 | + | -5.7 | 8.3 | -3.9 | Neddyl conf=i
CCNC(=O)/C(C#N)=C/c1c(N2CCCCCC2)nc2ccccn2c1=O | . | -0.5 | -19.2 | 9.5
CC1(C)Cc2c(sc(NC(=O)C(=O)NCC3CCCO3)c2C(N)=O)CO1 (stereo not given) | i | -5.8 | 11.8 | -19.4
CN(c1ccccc1)S(=O)(=O)c1cc(C(=O)NCc2ccco2)ccc1Cl | i | 5.4 | . | -14.3
CN1CCN(C(=O)/C(=C/c2ccc(F)cc2)NC(=O)c2ccccc2)CC1 | i | -1.2 | -2.8 | -6.7
CCc1nnc(NC(=O)c2ccc(-c3ccccc3F)o2)s1 | + | -14.7 | -6.6 | -8.5 | Neddyl conf=i
CCOc1ccc(-c2ccc3nnc(SCC(=O)NCC4CCCO4)n3n2)cc1 (stereo not given) | + | -11.1 | ? | 9.2
COc1ccc2oc(C(=O)OCC(=O)N(C)CC(=O)Nc3ccc(F)cc3)c(C)c2c1 | + | 4.7 | 12.1 | -10.2
CCOC(=O)CCN(C(=S)Nc1ccccc1)C1CCCCC1 | i | -6.0 | . | 1.4
CCN(c1ccccc1)S(=O)(=O)c1ccc(C(=O)N(CCCN(C)C)c2nc3c(C)cccc3s2)cc1 | i | 0.8 | 2.1 | -6.0
CCOc1ccc(-c2ccc(SCC(=O)NCC3CCCO3)nn2)cc1 (stereo not given) | i | -13.8 | -12.6 | -8.5
COc1ccc(OCC(=O)N/N=C/c2ccc(N(C)C)cc2)cc1 | + | -3.9 | 10.5 | -6.8 | Neddyl conf=+
CCOC(=O)c1cc2cc3ccccc3cc2[nH]1 | + | 5.6 | . | 0.9
SMILES | Neddylation inh | PKA-R1A act | PolyA inhibitor | PKA-R2B activ | others
CCN(CC)c1ccc(/C=N/NC(=O)CNC(=O)c2ccc3c(c2)OCCO3)cc1 | . | 3.7 | -0.1 | -0.5
CN(C)c1cccc(C(=O)n2cc(C(=O)c3cc(F)ccc3O)cn2)c1 | . | -1.9 | 15.5 | -8.4
COc1ccc(-c2[nH]ncc2/C=C(/C#N)C(=O)NC2CCCCCC2)cc1 | + | -8.4 | -1.5 | -3.9 | Neddyl conf=i
C[C@H](NC(=O)c1ncn2c1c(=O)[nH]c1ccc(Br)cc12)c1ccccc1 | i | 0.3 | . | -2.3
N#Cc1ccc(C(=O)Nc2cc(C3CC3)nn2-c2ccccc2)cc1 | i | 0.7 | -5.4 | -0.6
O=C(N/N=C/c1ccc([N+](=O)[O-])o1)c1ccncc1 | + | . | -6.6 | . | Neddyl conf=i
O=C(Nc1cccc2nsnc12)c1cccs1 | . | -2.7 | 12.1 | -1.5 | Neddyl conf=i
COCCCNC(=O)/C(C#N)=C/c1c(N2CCN(c3ccc(OC)cc3)CC2)nc2c(C)cccn2c1=O | + | -1.3 | 35.2 | 2.3 | Neddyl conf=i
CN(C1CCCCC1)S(=O)(=O)c1ccc2c(c1)CCC(=O)N2 | i | -11.1 | . | 1.1
COc1ccc2oc(C(=O)OCC(=O)N3CCCC(C)C3)c(C)c2c1 (stereo not given) | . | -17.9 | 11.5 | -11.5
Oc1ccccc1C=NNc1nc2ccccc2s1 | + | 7.4 | . | 1.4 | Neddyl conf=i
COc1ccc(C(=O)n2cc(C(=O)c3cc(C)ccc3O)cn2)cc1OC | + | 8.0 | -13.3 | 1.9
COc1ccc(NC(=O)Cn2c(=O)oc3cc(Cl)ccc32)c(OC)c1 | i | 0.2 | -6.4 | 4.5
O=C(O)c1ccc(/C=N/NC(=O)c2ccc(CN3c4cccc5cccc(c45)S3(=O)=O)cc2)cc1 | + | -14.2 | 13.2 | 5.1 | Neddyl conf=+
Oc1ccccc1N1CCN(C(c2ccccc2)c2ccccc2)CC1 | i | 10.7 | -9.0 | 10.3
CCOc1ncccc1C(=O)Nc1cc(S(=O)(=O)N(CC)CC)ccc1N1CCOCC1 | i | 13.0 | . | 6.6
O=C(NCC(c1ccco1)N1CCc2ccccc2C1)c1ccc(F)cc1 (stereo not given) | i | -7.3 | -1.1 | 1.6
COc1c2c(cc3oc(C)cc(=O)c13)OC(C(C)(C)OC1OC(CO)C(O)C(O)C1O)C2 (stereo not given) | i | -3.9 | 0.7 | -4.3
CCN(CC)CCNC(=O)c1nn(-c2ccc(C)cc2)c(=O)c2c1c1ccccc1n2C | + | 2.9 | 9.0 | -12.6 | Neddyl conf=i
Cc1ccc2nc(NCc3ccccc3)c(C=NCc3ccccc3)c(=O)n2c1 | i | 7.3 | -18.5 | -3.9
CCS(=O)(=O)Nc1cccc(C2=NN(S(=O)(=O)CC)C(c3cccs3)C2)c1 (stereo not given) | i | -13.7 | 10.1 | 3.4
CCCCn1c2nc3ccccc3nc2c2c(=O)n(CC(C)C)cnc21 | + | -4.5 | . | -2.2 | Neddyl conf=i
Cc1nc2c(C#N)cnn2c2c1CCN2CC1CCCO1 (stereo not given) | + | -12.6 | 2.7 | 1.7 | Neddyl conf=i
CCOc1ccccc1NC(=O)COC(=O)C1CCC(=O)N1 (stereo not given) | i | 1.9 | . | -8.2

Screening data deposited in PubChem by several laboratories.
